Screening results deposited in PubChem by National Center for Advancing Translational Sciences (NCATS).
Many of the other results were omitted from the sample, so hits are more common in it than they were.
Shiga toxin inh = inhibitors of Shiga toxin in Vero cells; Vero cells, Shiga toxin protein synthesis inhibition reporter; inhibition, % at 38.7 µM; 9.2% of 290,000 active; AID 2315; in the data active = inhibition mostly above about 28%, no sharp cut-off; inactive = mostly below about 43%
Cycloheximide cs = counter-screen hit for Shiga toxin inhibitors, cycloheximide | cell reporter, cycloheximide protein synthesis inhibition counterscreen | max response, % | 12% of 300,000 active | AID 2314; in the data active = max response mostly above about 13%, no sharp cut-off; inactive = mostly below about 14%; also: read at 38.3 µM for the half of the compounds with a filed dose
LmPK inh = inhibitors of Leishmania mexicana pyruvate kinase. Q27686. purified LmPK, Kinase-Glo ATP luminescence, 1 h. 0.37% of 290,000 active. Potency, µM (highest dose often 57.5 µM), actives largely listed as inhibitors
Target sequence (Q27686 whole entry, looked up): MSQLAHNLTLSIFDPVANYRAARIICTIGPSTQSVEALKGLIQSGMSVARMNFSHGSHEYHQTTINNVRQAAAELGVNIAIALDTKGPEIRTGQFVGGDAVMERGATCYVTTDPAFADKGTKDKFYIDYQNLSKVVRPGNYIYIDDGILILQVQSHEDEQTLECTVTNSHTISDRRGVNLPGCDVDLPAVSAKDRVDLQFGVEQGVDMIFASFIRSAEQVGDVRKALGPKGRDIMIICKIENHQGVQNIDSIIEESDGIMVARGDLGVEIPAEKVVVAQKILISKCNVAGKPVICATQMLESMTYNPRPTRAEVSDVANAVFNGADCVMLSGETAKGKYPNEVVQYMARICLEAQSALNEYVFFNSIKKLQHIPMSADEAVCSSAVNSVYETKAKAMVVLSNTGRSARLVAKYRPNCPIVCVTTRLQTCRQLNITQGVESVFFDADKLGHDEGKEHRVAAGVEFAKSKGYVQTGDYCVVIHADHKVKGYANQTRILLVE
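In 50 mM imidazole pH 7.2 with 7 mM MgCl2, LmPK (0.1 nM) turned over PEP (0.5 mM) and ADP (0.1 mM) for 1 h at room temperature. Luciferase read-out of ATP.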
RE007 growth inh = less growth of the S. pombe RE007 Vpr strain; S. pombe RE007 Vpr strain, BacTiter-Glo ATP luminescence, 24 h; 0.21% of 360,000 active; AID 651644; Potency, µM (doses to about 92.2 µM), hits mostly inhibitors; active = well fitted falling curve with a large enough effect; inconclusive = small, poorly fitted or top-dose-only effect; inactive = no such curve, though single readings can be large or run the other way; also: nearly all actives have a fitted effect of over 50% in size
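Fission yeast RE007 carrying one integrated HIV-1 vpr copy, seeded at OD 0.01 in PMG+AL medium with 23 nL pinned compound. Grown 24 h at 30 degrees; viability read by BacTiter-Glo luminescence after 5 min.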
FBPA Giardia inh = Giardia lamblia aldolase inhibition; A8B2U2; 0.71% of 290,000 active; AID 2451; Potency, µM (highest dose often 59.6 µM), usual class: inhibitors; purified Giardia FBPA; also: nearly all actives have a fitted effect of over 55% in size
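Giardia FBPA (40 nM reagent) was preincubated 10 min at RT with compound (up to 57.5 uM final), then substrate plus GAPDH/TPI/NAD/arsenate coupling system with diaphorase/resazurin was added; resorufin fluorescence (525/598 nm) was read after 20 min.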
TbPYK inhibitor = blocks Trypanosoma brucei pyruvate kinase. Q57TT1. TbPYK enzyme, Kinase-Glo Plus ATP luminescence, 45 min. Potency, µM (doses to about 76.8 µM), hits mostly inhibitors. 0.12% of 410,000 active; also: nearly all actives have a fitted effect of over 50% in size
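Luminescent Kinase-Glo Plus end-point after 45 min room-temperature reaction of T. brucei pyruvate kinase started with 130 uM ADP (final). Buffer TEA 50 mM pH 7.2 with KCl, MgCl2, BSA, Tween-20; titration-based qHTS with fitted concentration-effect curves.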
Hits are given with their value; 0 = inactive; ? = inconclusive; - = not tested or not shown. Unless noted, calls follow the shape of the dose curve; as a rule, active = well fitted curve in the direction sought with a large enough effect; inconclusive = small, poorly fitted or top-dose-only effect, or another doubt; inactive = no such curve, though single readings can be large; an effect the other way counts as inactive or inconclusive.

SMILES	Shiga toxin inh	Cycloheximide cs	LmPK inh	RE007 growth inh	FBPA Giardia inh	TbPYK inhibitor
[O-]/[N+](=C\C=C\c1ccccc1)c1ccccc1	133.3	50.5	?	0	0	0
CCCN(C(=O)c1cc2c(=O)oc3ccccc3c2s1)c1ccc(CC)cc1	-	-	-	-	-	0
CCOCCc1nn2c(=O)cc(COC(=O)c3ccccc3NC(=O)c3ccccc3F)nc2s1	-	-	-	-	-	0
CC1(C)CC(=O)C(=C2SCCCS2)C(=O)C1	0	0	0	0	0	0
Cc1ccc(NC(=O)C2Cc3ccccc3O/C2=N\O)cc1C (stereo not drawn)	73.9	49.2	0	0	0	0
O=C(CCNC(=O)N1CC(=O)Nc2ccccc21)NCc1ccc(Cl)cc1	-	-	-	0	-	0
CC(C)c1nn2c(=O)cc(COC(=O)CNC(=O)c3ccccc3)nc2s1	-	-	-	-	-	0
Cc1occc1C(=O)Nc1cccc([N+](=O)[O-])c1	0	0	0	-	0	0
C#Cc1ccc(C(=O)NCc2ccc(N3CCCC3=O)cc2)cc1	0	0	0	0	0	0
CC(C)COC(=O)Nc1nnc(SCc2ccccc2F)s1	0	0	0	0	0	0
COc1cccc2oc(-c3ccc(O)cc3)cc(=O)c12	-	-	-	-	0	-
Cc1cc(=O)[nH]c(N/N=C/c2sccc2C)n1	81	47	?	0	0	0
COc1ccc(CN2C(=O)C(CC(=O)NC3CCCC3)CC(C(=O)N(C)C)=C2C)cc1 (stereo not drawn)	-	-	-	0	-	0
Nc1nc(-c2c[nH]c3ccccc23)cs1	0	0	0	0	0	0
CCOC(=O)c1ccc(NC(=S)N2CCSC2c2ccc(Cl)cc2)cc1 (stereo not drawn)	0	0	0	0	0	0
O=C(NCc1ccco1)C(c1ccco1)N(CCc1ccccc1)C(=O)Cn1nnc2ccccc21 (stereo not drawn)	0	0	0	0	0	?
Cc1ccc(CCC(=O)Nc2ccccc2C(=O)O)o1	59	26	0	0	-	0
CC1(C)CN(Cc2ccccc2)C(=O)[C@H]1CC(=O)Nc1ccc(Br)cc1	-	-	-	0	-	0
CCc1nn2c(-c3ccccc3OC)ccnc2c1-c1ccc(F)cc1	-	-	-	-	-	0
Cc1cccc(N2C(=O)NC(=O)/C(=C\C=C\c3ccco3)C2=O)c1	0	20.2	0	0	0	0
CC(=O)Nc1c(C)nn(-c2ccc(C)c(C)c2)c1C	0	0	0	0	0	0
O=C(Cn1cnc2ccccc2c1=O)c1ccc(Br)cc1	45.0	27.7	0	0	0	0
O=C(Nc1cccc(F)c1)N1CC2(CCN(C(=O)c3cc(C(F)(F)F)cc(C(F)(F)F)c3)CC2)C1	-	-	-	-	0	0
Cc1cccc(Cn2nc(C(C)(C)C)cc2C(=O)Nc2ccc(F)cc2)c1	0	18	0	0	0	0
CC(=O)N1N=C(c2ccccc2)CC1c1cccs1 (stereo not drawn)	0	0	0	0	0	0
SMILES	Shiga toxin inh	Cycloheximide cs	LmPK inh	RE007 growth inh	FBPA Giardia inh	TbPYK inhibitor
Cn1c(CCNC(=O)c2ccco2)nc2cc(NC(=O)NC3CCCCC3)ccc21	0	0	0	0	0	0
COc1ccccc1N1CCN(Cc2cc(C)c(C)cc2O)CC1	0	0	0	0	0	0
CCN1CCCC1CNC(=O)c1cc(COc2ccc(C)c(C)c2)on1 (stereo not drawn)	53	32	0	0	0	0
CC(C)CCNC(=O)c1ccc2c(c1)ncn2C1CCCC1	124	34	0	0	0	0
CC(C)COc1ccc(C(=O)Nc2ccc([N+](=O)[O-])cc2)cc1	51	30	0	0	0	0
Cn1cccc1C(=O)C(=O)Nc1ccccc1	91	43	16µM	?	0	?
Clc1cccc(/C(Cc2nc3ccccc3[nH]2)=N\Nc2ccccc2)c1	55	54	0	0	0	0
CC(=O)Nc1cccc(-c2nc3ccc(NC(C)=O)cc3s2)c1	77.9	39.9	0	0	0	0
COc1ccc(C(=O)Oc2ccc(F)cc2C(=O)/C=C/c2ccc(OC)c(OC)c2)cc1	0	0	0	0	0	0
CC1(C)Oc2ccc(NC(=O)C3COc4ccccc4O3)cc2O1 (stereo not drawn)	0	35	?	0	0	?
CNC(=O)Oc1cccc(-c2cn3cc(Cl)ccc3n2)c1	0	0	14µM	?	0	0
Fc1ccc(Br)cc1C1C=C(c2ccc(Br)cc2)Nc2nnnn21 (stereo not drawn)	-	-	-	-	-	0
Cc1cc(N)n(-c2ccc([N+](=O)[O-])cc2)n1	0	0	0	0	0	0
Cc1cccc(C=CC(=O)c2ccccc2)c1	-	-	-	?	-	0
CCOc1cccc(C(=O)NNC(=O)C2C3C=CC(C3)C2C(=O)O)c1 (stereo not drawn)	0	19.6	0	0	-	0
C/C(=N/NC(=O)c1ccc2c(c1)OCO2)c1cccc([N+](=O)[O-])c1	37	31	0	0	-	0
O=C(Nc1ccc(Cl)cc1)c1ccc(OCC2CCCO2)cc1 (stereo not drawn)	94.6	41.8	0	0	0	0
O=[N+]([O-])c1ccc(S(=O)(=O)Nc2ccc(-c3ccccc3)cc2)cc1	-	-	-	35µM	-	0
COc1ccc(-c2n[nH]c(=S)n2-c2cc(OC)ccc2OC)cc1	0	0	3.5µM	0	0	2.8µM
C=CCN1C(=O)c2cccc3c(N4CCCCC4)ccc(c23)C1=O	130	46	0	0	0	0
CCOC(=O)c1cnn(-c2ncnc3c2oc2ccccc23)c1N	0	16	0	0	0	0
N#Cc1cc2cc3c(cc2nc1Cl)OCCO3	-	-	-	0	-	0
CC(C)c1ccc(O)c(N)c1	67.0	29.6	0	0	0	0
O=C(COc1ccc(Cl)cc1)NCCNc1ccc([N+](=O)[O-])cc1	0	0	0	0	0	0
Cc1ccc(S(=O)(=O)CCC(=O)OC2CC(C)OC2=O)cc1 (stereo not drawn)	-	-	-	0	-	0
